23 compounds from the antibiotic and cytotoxicity screens of Wong et al. (2023) can be followed below.

The whole screen tested about 39,000 compounds, of which about 3,300 (8.5%) were called active. For the sample, actives were picked, then their nearest neighbours and some compounds at random.

This assay deals with HepG2. The experiment in a line: cytotoxicity call (relative viability < 0.9). The conditions noted are these: 10 µM.
For the compound `O=C(C[C@@H]1C[C@@H]2c3cc(NC(=O)C4CCOCC4)ccc3O[C@@H]2[C@@H](CO)O1)NCCN1CCCCC1`, the cytotoxicity call was “inactive”.

Consider `C[C@@H]1CCCCO[C@@H](CN(C)Cc2ccc(Cl)c(Cl)c2)[C@@H](C)CN([C@H](C)CO)C(=O)c2cc(NC(=O)Nc3ccc(C(F)(F)F)cc3)ccc2O1`, for which the cytotoxicity call is “inactive”.

As for `NCC[C@H]1CC[C@H](NC(=O)Cc2ccncc2)[C@@H](CO)O1`, the cytotoxicity call is “inactive”.

For `C[C@@H]1CN([C@@H](C)CO)C(=O)Cc2cc(NC(=O)Nc3cccc4ccccc34)ccc2O[C@H]1CN(C)Cc1ccncc1`, the cytotoxicity call was “inactive”.

Turning to `COC(=O)C[C@H]1CC[C@H]2[C@H](COc3ccc(NS(=O)(=O)c4ccccc4Cl)cc3C(=O)N2C)O1`, the cytotoxicity call is “inactive”.

In the case of `C[C@@H]1CN([C@H](C)CO)C(=O)c2cc(NC(=O)CCC(F)(F)F)ccc2O[C@@H](C)CCCCO[C@@H]1CN(C)S(=O)(=O)c1ccc(Cl)cc1`, the cytotoxicity call was “inactive”.

As for `O=C(C[C@H]1C[C@@H]2c3cc(NS(=O)(=O)c4ccc(F)cc4)ccc3O[C@@H]2[C@@H](CO)O1)NCc1ccc(Oc2ccccc2)cc1`, the cytotoxicity call is “active”.

For `CC(C)C(=O)N1CC[C@H]2CN(CC(=O)N(C)C)S(=O)(=O)[C@@H]2CC1`, the cytotoxicity call is “inactive”.

In the case of `Cc1ccc(S[C@]2(C(=O)NC3CC3)CC(=O)N(C3CCCCC3)[C@@H]2c2ccc(CO)cc2I)cc1`, the cytotoxicity call is “inactive”.

For the compound `CO[C@@H]1CN(C)C(=O)c2ccc(NS(=O)(=O)CC(F)(F)F)cc2OC[C@@H](C)N(Cc2nccs2)C[C@H]1C`, the cytotoxicity call was “inactive”.

For `C[C@H]1CN([C@@H](C)CO)C(=O)Cc2cc(NC(=O)Nc3ccc4c(c3)OCO4)ccc2O[C@@H]1CN(C)Cc1ccc(Oc2ccccc2)cc1`, the cytotoxicity call was “inactive”.

Regarding `C[C@H]1CN([C@@H](C)CO)C(=O)c2cc(NC(=O)Nc3ccc(C(F)(F)F)cc3)ccc2O[C@@H]1CN(C)CC1CCCCC1`, the cytotoxicity call is “inactive”.

Turning to `O=C1NCCC[C@@H]1C(=O)N1CCCCC1`, the cytotoxicity call was “inactive”.

As to `C[C@H](CO)N1C[C@H](C)[C@@H](CN(C)CC2CCCCC2)OCCCC[C@H](C)Oc2ccc(NC(=O)Cc3ccccc3)cc2C1=O`, the cytotoxicity call is “inactive”.

For `CCCC(=O)Nc1ccc2c(c1)C(=O)N(C)[C@@H]1CC[C@@H](CC(=O)NCCN3CCCCC3)O[C@H]1CO2`, the cytotoxicity call was “inactive”.

Take `C[C@@H]1CN([C@H](C)CO)C(=O)Cc2cc(NC(=O)Nc3ccc(F)cc3)ccc2O[C@H]1CN(C)CC1CCCCC1`: the cytotoxicity call was “active”.

As for `Nc1ncnc2c1ncn2[C@@H]1O[C@H](CO)C[C@H]1O`, the cytotoxicity call was “inactive”.

Take `C[C@@H]1CN([C@H](C)CO)C(=O)Cc2cc(NC(=O)NC3CCCCC3)ccc2O[C@@H]1CN(C)S(C)(=O)=O`: the cytotoxicity call is “active”.

For the compound `COc1cc2c(cc1OC)CN(C(=O)[C@H]1[C@@H]3C(=O)O[C@@H](c4ccccc4)[C@@H](c4ccccc4)N3[C@@H](c3ccccc3OCCO)[C@]13C(=O)Nc1ccc(C#CC4(O)CCCCCC4)cc13)CC2`, the cytotoxicity call is “inactive”.

For `c1ccc(Oc2ccncc2)cc1`, the cytotoxicity call was “inactive”.

With `C[C@@H]1CN([C@H](C)CO)C(=O)Cc2cc(NC(=O)NC3CCCCC3)ccc2O[C@@H]1CN(C)Cc1ccc(C(F)(F)F)cc1`, the cytotoxicity call was “inactive”.

Regarding `COC(=O)[C@@H](C)N(C#N)c1nc(C)cc(C)n1`, the cytotoxicity call was “inactive”.

On to `C[C@H]1CN([C@@H](C)CO)C(=O)Cc2cc(NC(=O)C3CC3)ccc2O[C@H]1CN(C)S(=O)(=O)c1ccc(Cl)cc1`, for which the cytotoxicity call was “active”.
